# Screening results from PubChem BioAssay.
# HCV inhibitor: inhibitors of hepatitis C virus infection. Potency, µM (highest dose often 41.8 µM), for inactives: at the top dose activity change, negative = inhibition, hits mostly inhibitors. actives 3.4% (n = 340,000). AID 651820. Huh7.5.1 HCVcc-Cre infection, luciferase reporter, 44 h; active means well fitted inhibition curve with a large enough effect; inconclusive means small, poorly fitted or top-dose-only effect, or another doubt; inactive means no such curve, though single readings can be large or run the other way; further: potency means the concentration at half of the fitted maximal effect; on the % scale 0 is the no-effect control and ±100 the full control effect
#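 Cells (1,000/well) were plated 4 h before compound, then infected with HCVcc-Cre virus (~0.5 moi). After 44 h further culture, infection was read as luciferase luminescence following a 15 min substrate incubation at room temperature.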
# MARV entry inh: blocks Marburg virus binding to or entry into cells. Marburg virus pseudotyped entry inhibition, cell reporter. Potency, µM (top dose mostly 37.8 µM), for the others: top-dose activity change, negative = inhibition, hits mostly inhibitors. actives 1.8% (n = 300,000); calls by dose curve; tested in HEK293 cells; further: potency means the concentration at half of the fitted maximal effect; on the % scale 0 is the no-effect control and ±100 the full control effect
# Shiga inhibitor: blocks Shiga toxin action in Vero cells; AID 2315; actives 9.2% (n = 290,000); inhibition, % at 38.7 µM; Vero cells, Shiga toxin protein synthesis inhibition reporter; in the data active means inhibition mostly above about 28%, no sharp cut-off; inactive means mostly below about 43%; further: 0% is about no effect
# FMDV antiviral: antivirals against foot and mouth disease virus. FMDV antiviral cell-based qHTS. actives 1.2% (n = 410,000). Potency, µM (doses to about 57.9 µM), without a hit: at the highest dose activity change, negative = inhibition, most hits filed as inhibitors. AID 1159524; calls by dose curve; tested in HEK293T cells; further: read-out not given here; potency means the concentration at half of the fitted maximal effect; on the % scale 0 is the no-effect control and ±100 the full control effect; nearly all actives have a fitted effect of over 45% in size
# Lassa entry inh: Lassa virus entry inhibition | AID 540256 | Potency, µM (top dose mostly 37.9 µM), inactives show top-dose activity change, negative = inhibition, usual class: inhibitors | Lassa virus pseudotype entry inhibition, cell reporter | actives 1.2% (n = 300,000); calls by dose curve; tested in HEK293 cells; further: potency means the concentration at half of the fitted maximal effect; on the % scale 0 is the no-effect control and ±100 the full control effect; nearly all actives have a fitted effect of over 50% in size
# Cycloheximide cs: counter-screen hit for Shiga toxin inhibitors, cycloheximide | cell reporter, cycloheximide protein synthesis inhibition counterscreen | max response, % | actives 12% (n = 300,000); in the data active means max response mostly above about 13%, no sharp cut-off; inactive means mostly below about 14%; further: read at 38.3 µM for the half of the compounds with a filed dose; 0% is about no effect
# Active calls of the source: *; ? = inconclusive; / = not tested or not shown; [ ] = dose if it differs, or a comment. The list is not random: actives were taken first. Their share in the collection is about 13%.
SMILES,HCV inhibitor,MARV entry inh,Shiga inhibitor,FMDV antiviral,Lassa entry inh,Cycloheximide cs
Cc1ccc(OCC(=O)N2CCN(c3nnc(-c4ccc(C)cc4)c4ccccc34)CC2)cc1,8.9µM*,4.1µM*,-11,?,?,1
N#CCc1ccc(NC(=O)Nc2cccc3ccccc23)cc1,-13%,/,22,29%,/,16*
CCOC(=O)c1c(-c2ccc(C)o2)csc1NC(=O)CN1CCC(C(N)=O)CC1,4.5µM*,-13%[46.1 µM],24,?,-21%,-5
Cc1ccc2c(=O)cc(C(=O)Nc3ccc(S(=O)(=O)Nc4onc(C)c4C)cc3)oc2c1,18%,2%[46.1 µM],-6,9%,0%[46.1 µM],-5
CN1C(C(=O)NCc2cccc(C(F)(F)F)c2)CC2Cn3c(nc4cc5ccccc5cc43)C21 (configuration not stated),?,/,-4,?,/,1
O=C1CN(C(=O)CSc2nc3cc(Cl)ccc3c(=O)n2Cc2ccccc2)c2ccccc2N1,11µM*,?,-18,-29%,?,-3
CCc1cc2c(=O)oc(-c3ccccc3F)nc2s1,9%,/,/,-2%,/,14*
CCOC(=O)c1ccc(NC(=O)CSc2nnc(CCc3ccc(C)o3)n2-c2ccccc2)cc1,10µM*,-28%,15,-14%,-9%,5
O=C1C(Nc2ccccc2)=CC(c2ccc(O)cc2)N1c1ccccc1 (configuration not stated),-29%,/,45*,-14%,/,28*
N/C(CC(=O)Nc1ccc(F)c(Cl)c1)=N\OC(=O)c1cccs1,-29%,?,25,?,-6%,-2
COc1ccc(-c2cc(C(=O)N3CCN(c4ncccn4)CC3)c3ccccc3n2)cc1,?,/,/,12%,/,/
Cc1nnc(NC(=O)CSc2n[nH]c(-c3ccccc3)n2)s1,26%,/,20,-11%,/,-1
COc1ccc(NC(=O)c2ccc([N+](=O)[O-])o2)cc1,?,11µM*,21,7%,-5%[46.1 µM],9
C[C@]12CC[C@H](O)CC1=CCC1C2CC[C@]2(C)C(=O)[C@H](Br)CC12 (some centres not stated),4%,?,/,0%,-19%,/
Cn1c(=O)oc2cc(S(=O)(=O)N3CCCC(C(=O)N4CCN(c5ccc(F)cc5)CC4)C3)ccc21 (configuration not stated),/,?,/,?,-9%[46.1 µM],/
C/C(=N\NC(=O)c1cccs1)c1c(O)cc(C)oc1=O,17%,/,84*,22%,/,51*
O=C(Nc1cccc(F)c1)c1ccc(-c2ccccc2C(F)(F)F)o1,2%[8.37 µM],?,50*,/,15%,31*
CC(SCc1ccccc1)C(=O)Nc1ccccc1Br (configuration not stated),9%,-3%[46.1 µM],/,1%,?,42*
Cc1cccc(NC(=O)NNC(=O)c2ccccn2)c1,8%,/,/,3%,/,/
Cc1cc(Br)ccc1OCC(=O)NNC(=O)CCc1ccccc1,6%,16%[46.1 µM],-7,7%,?,1
COCC(=O)N(C)c1nnc(-c2ccc([N+](=O)[O-])cc2)s1,14%,14%,34,/,6%,-2
O=C(Nc1ccc(OCC(F)(F)C(F)F)c(C(F)(F)F)c1)c1ccc(Cl)cc1,7.9µM*,16µM*,/,?,?,/
COC(=O)c1cccc(COC(=O)CNC(=O)c2ccco2)c1,12%,3%,-13,-6%,9%,-3
CCc1ccc(-c2nc(CSCC(=O)N3CCN(c4ccccn4)CC3)c(C)o2)cc1,16µM*,-82%,-10,20µM*,?,0
Nc1nc(-c2ccco2)nn1C(=O)CCc1ccccc1,17%,1%,-5,-11%,7%,7
SMILES,HCV inhibitor,MARV entry inh,Shiga inhibitor,FMDV antiviral,Lassa entry inh,Cycloheximide cs
CCOC(=O)C1CCCN(C(=O)C2CCCN(S(=O)(=O)c3ccc4c(c3)oc(=O)n4C)C2)C1 (configuration not stated),-19%,5%,-14,-22%,/,-5
O=[N+]([O-])c1ccc(-n2nnnc2-c2ccccc2)c([N+](=O)[O-])c1,35µM*,15µM*,-3,32µM*,?,-4
CCN(CC)S(=O)(=O)c1cc(C(=O)Nc2cccnc2)ccc1Cl,?,4%,16,?,15%,5
Cc1nc2ccc(C(=O)OCc3nnc(-c4ccccc4)o3)cc2nc1C,14%,0%,-9,-18%,9%,10*
COc1ccccc1N1CCN(C(=O)c2cc(C(C)(C)C)oc2C)CC1,-12%,10µM*,-11,-16%,-29%[46.1 µM],12
COc1ccc(S(=O)(=O)Nc2ccccc2OC)cc1NC(=O)CC1CC2CCC1C2 (configuration not stated),6.3µM*,?,6,-10%,?,-1
NC(=O)c1cc([N+](=O)[O-])ccc1NCc1ccc(F)cc1,2.5µM*,/,/,44%,/,/
Cn1c(=O)oc2cc(S(=O)(=O)N3CCCC(C(=O)N4CCN(c5ccccc5F)CC4)C3)ccc21 (configuration not stated),/,1%[46.1 µM],/,20µM*,5%[46.1 µM],/
COc1ccccc1/C=C/C(=O)c1ccc(NC(C)=O)cc1,?,13µM*,32,?,11µM*,21*
CC(Sc1nc2ccccc2o1)C(=O)O (configuration not stated),2%,?,79*,62%,-3%,37*
O=c1c2ccccc2nnn1CSc1nnnn1-c1ccc(O)cc1,0%,/,67*,13%,/,32*
CC[C@]12c3[nH]c4ccc(Cl)cc4c3CCN1C(=O)[C@@H](CC(=O)NC/C=C(\C)CCC=C(C)C)C[C@@H]2C(=O)N1CCN(C(=O)c2ccco2)CC1,11µM*,0%,/,?,/,/
CCNC(=S)N/N=C(\C)c1cc2ccccc2o1,?,25%,10,12%,3%,18*
COC(=O)c1c(C#N)c(N)nc2c1CCC2,-1%,4%,-8,1%,2%,0
COc1ccc(Br)cc1-c1noc(-c2ccccc2F)n1,14%,12%,-7,-2%,14%,-2
Nc1nnc(SCc2nnc(-c3ccccc3)o2)s1,16%,/,-2,26%,/,-3
Cc1cc(N2CCOCC2)ccc1/C=C1\SC(=O)N(C(C)C)C1=O,-29%,?,74,16%,13%,39*
c1cnc2c(c1)ccc1ncccc12,8%,/,-13,1%,/,1
Cc1coc2cc3oc(=O)c(CCC(=O)NCc4ccccn4)c(C)c3cc12,1µM*,/,10,0%,/,5
N#Cc1c(NC(=O)CSc2ncn[nH]2)sc2c1CCCCC2,?,0.46µM*,-35,8.9µM*,-82%[14.3 µM],-8
CCCSc1ccc([C@H]2N[C@@](C)(C(=O)OC)[C@H]3C(=O)N(C)C(=O)[C@@H]23)cc1OC,7%,/,/,-5%,/,/
CC(C)OCCCNC(=O)CSc1c2c(nc3ccc(Cl)cc13)CCCC2,/,-19%[46.1 µM],/,?,-13%[46.1 µM],/
